Bioassay records (PubChem BioAssay)
BJeLR lethal – MLPCN primary cell-based screen for lethality selective to Ras in HRASV12 cells. BJeLR (HRASV12) viability, CellTiter-Glo ATP luminescence, 48 h. inhibition, % (concentration not given with the values). 300,000 tested, 0.17% active; in the data active means inhibition above about 50%
Sa ugtP lethal – growth inhibition of ugtP-null S. aureus, primary screen, RN4220 ugtP deletion, OD600 | 16 h | growth inhibition, % (no concentration beside the values) | 330,000 tested, 0.54% active; in the data active means growth inhibition above about 68%;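 further: plate controls were untreated wells for no effect and antibiotic for full effect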
RecA splice inh – Mtb RecA intein splicing inhibitors, primary screen, biochemical, fluorescence, HTS. Protein RecA (Mycobacterium tuberculosis (strain ATCC 25618 / H37Rv)), P9WHJ3. cell-free RecA intein splicing. inhibition, % (test concentration not listed). 290,000 tested, 0.75% active. AID 2221, 2009; in the data active means inhibition above about 30%;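 further: 0% = vehicle wells and 100% = reference inhibitor control wells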
Target sequence (P9WHJ3 whole entry, looked up, canonical isoform): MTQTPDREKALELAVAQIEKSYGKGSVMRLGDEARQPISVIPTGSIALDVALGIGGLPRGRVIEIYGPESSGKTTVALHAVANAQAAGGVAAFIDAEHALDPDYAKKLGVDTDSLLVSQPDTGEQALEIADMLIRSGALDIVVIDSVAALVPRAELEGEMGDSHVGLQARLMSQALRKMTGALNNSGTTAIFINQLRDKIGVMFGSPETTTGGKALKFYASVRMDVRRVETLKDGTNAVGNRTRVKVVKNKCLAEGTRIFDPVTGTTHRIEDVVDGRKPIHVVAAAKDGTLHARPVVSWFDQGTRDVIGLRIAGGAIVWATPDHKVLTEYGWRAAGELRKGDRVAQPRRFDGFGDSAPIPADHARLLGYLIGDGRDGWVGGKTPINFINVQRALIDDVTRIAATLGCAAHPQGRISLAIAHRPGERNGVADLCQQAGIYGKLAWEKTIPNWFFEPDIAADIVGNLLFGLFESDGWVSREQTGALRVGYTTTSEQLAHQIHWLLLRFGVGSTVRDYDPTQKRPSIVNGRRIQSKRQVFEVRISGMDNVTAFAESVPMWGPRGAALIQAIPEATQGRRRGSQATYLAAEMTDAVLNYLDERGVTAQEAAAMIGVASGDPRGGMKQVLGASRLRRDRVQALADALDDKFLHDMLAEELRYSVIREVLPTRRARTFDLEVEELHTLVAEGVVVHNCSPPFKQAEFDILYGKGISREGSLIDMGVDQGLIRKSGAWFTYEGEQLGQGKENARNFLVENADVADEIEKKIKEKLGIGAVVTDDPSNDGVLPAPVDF
Mtb hypoxia rep – PubChem AID 1159583. M. tuberculosis hypoxia-regulated fluorescent reporter, fluorescence. fluorescence inhibition, % (test concentration not listed). 300,000 tested, 0.1% active; in the data active means fluorescence inhibition mostly above about 23%, no sharp cut-off; inactive means mostly below about 17%
CCHF vOTU inh-1 – CCHFV vOTU protease inhibitors, primary screen, biochemical, Pep-AMC substrate, fluorescence; Crimean-Congo hemorrhagic fever virus L polyprotein viral ovarian tumor (vOTU) protease …; inhibition, % at 11.5 µM; 370,000 tested, 0.55% active; AID 651958, 2012; further: 0% = vehicle wells with enzyme and 100% = no enzyme wells
RN4220 kill – growth inhibition of S. aureus RN4220, primary screen, OD600 | 16 h | 330,000 tested, 0.33% active | inhibition, % (concentration not given with the values) | AID 1259311, 2017; in the data active means inhibition above about 85%;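 further: plate controls were untreated cells for no effect and reference antibiotic for full effect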
CCHF vOTU inh-2 – CCHFV vOTU protease inhibitors, confirmation, biochemical, Pep-AMC substrate, fluorescence; shares compounds with CCHF vOTU inh-1; Recombinant CCHFV vOTU; inhibition, % at 11.5 µM; 1,900 tested, 17% active
An asterisk follows results filed as active; · = no result shown; ! = a repeat was not active. Rows were chosen to be rich in hits. Some 1.6% of all compounds tested hit in one or more screens of this group. Unless noted, no stated cut-off is given here; in the data, active means inhibition above about 30%; inactive means the rest.

SMILES | BJeLR lethal | Sa ugtP lethal | RecA splice inh | Mtb hypoxia rep | CCHF vOTU inh-1 | RN4220 kill | CCHF vOTU inh-2
COc1ccc(NS(=O)(=O)c2cc(C(=O)O)ccc2C)cc1 | -4 | 3 | -1 | 5 | -23 | 0 | ·
CCCCNC(=O)C[C@@H]1C[C@@]2(C(=O)OCC)CCCC=C2N(Cc2ccc(Cl)cc2Cl)C1=O | · | · | · | · | 13 | · | ·
COC(=O)[C@]12C[C@H](CC(=O)NCCc3ccccc3OC)C(=O)N(Cc3ccc(Cl)cc3Cl)C1=C[C@H](C(C)(C)C)O[C@@H]2C | · | · | · | · | 30* | · | 13
CN1CCN(Cc2nc3ccccc3c(=O)n2CC#N)CC1 | 2 | 1 | -1 | 13 | 2 | -1 | ·
COC(=O)C1=C(c2c(C)noc2C)CC2CCC1N2C(=O)NCCOc1ccccc1Cl (configuration not stated) | · | 2 | · | 4 | · | 8 | ·
O=C1C(=NO)CCc2ccccc21 | · | · | · | · | 69* | · | 82*
Cc1nn(C)c(C(=O)N/N=C/c2ccccc2)c1[N+](=O)[O-] | -12 | · | 2 | · | 31* | · | -13
COc1ccc(NC(=O)COc2cc(C)cc(C)c2)cc1S(=O)(=O)N1CCCCC1 | 8 | -9 | 0 | 2 | 30* | -2 | -16
CC1=C(C(=O)N2CCOCC2)CC(CC(=O)NCCCCc2ccccc2)C(=O)N1Cc1ccc(C(C)(C)C)cc1 (configuration not stated) | · | · | · | · | 32* | · | 1
CCCCn1c(N)c(N(CC(C)C)C(=O)CSc2nn(-c3ccc(F)cc3)c(=S)s2)c(=O)[nH]c1=O | · | 4 | · | 12 | 38* | 2 | -29
COc1cc(C=CC(=O)NCc2ccc3c(c2)cc(C)n3C)cc(OC)c1OC | · | -1 | · | -6 | · | 6 | ·
CC(C)CC1NC(=O)C(C(C)C)NC(=O)c2cc([N+](=O)[O-])cc(I)c2NCCC(C(N)=O)NC1=O (configuration not stated) | · | 5 | · | -3 | · | 2 | ·
COc1ccc(Nc2oc(COc3ccc(OC)cc3)nc2C#N)cc1 | -3 | 8 | 7 | 12 | -1 | 5 | ·
CC(C)Sc1cc(N2CCCC2)nc(-c2ccccc2)n1 | -3 | 41 | 0 | 2 | -7 | -5 | ·
O=C1C=C(c2ccc(F)cc2OCc2ccccc2)CC(c2ccc3c(c2)OCO3)C1 (configuration not stated) | · | 11 | · | 16 | · | 1 | ·
COC(=O)C(O)(c1ccc(NC(=S)NC(=O)c2ccc(Cl)cc2Cl)c(C)c1)C(F)(F)F (configuration not stated) | 1 | 31 | 12 | 3 | 17 | 27 | ·
O=S(=O)(Nc1cc(Sc2cccc3cccnc23)c(O)c2ccccc12)c1ccc(F)cc1 | 14 | 16 | 12 | · | 83* | 27 | -5
CC(=O)c1ccc(Oc2cc(-c3ccccc3)nc(-c3ccccc3)n2)cc1 | -2 | 9 | 2 | 5 | 10 | -4 | ·
CCc1ccc(C2NC(=S)NC3=C2C(=O)N(c2ccccc2OC)C(c2ccc(CC)cc2)N3)cc1 (configuration not stated) | 2 | -31 | 11 | 1 | -8 | -2 | ·
Nc1ccc2c(O)cc(S(=O)(=O)O)cc2c1 | · | 3 | · | 11 | 52* | 3 | -40
O=[N+]([O-])c1ccccc1C=NNc1nnc(-c2ccccc2)c(-c2ccccc2)n1 | · | -4 | · | -1 | · | 5 | ·
O=C(CCl)Nc1ccccc1Sc1ccccc1 | 6 | 5 | · | 14 | 9 | 4 | ·
CCc1[nH]nc2c1C(c1ccncc1)C(C#N)=C(N)O2 (configuration not stated) | -5 | -7 | 25 | -11 | -11 | -6 | ·
COc1c(O)cccc1C(O)C1CCN(CCc2ccc(F)cc2)CC1 (configuration not stated) | · | 5 | · | 10 | · | 9 | ·
CC1CN(C(C)CO)C(=O)c2cccc(NC(=O)Cc3ccccc3)c2OC1CN(C)C(=O)NC1CCCCC1 (configuration not stated) | · | 1 | · | 11 | · | 6 | ·
SMILES | BJeLR lethal | Sa ugtP lethal | RecA splice inh | Mtb hypoxia rep | CCHF vOTU inh-1 | RN4220 kill | CCHF vOTU inh-2
Cc1nc(N2CCOCC2)nc(N2CCCCC2)c1[N+](=O)[O-] | 3 | 8 | 6 | 5 | 44* | 3 | -9
COc1ccc(S(=O)(=O)Nc2nc3c(s2)C(=O)CC(C)(C)C3)cc1 | -6 | -2 | 1 | -1 | 2 | -2 | ·
CC=CC(=O)Nc1cccc(C2=NOC3(C2)CC(C(N)=O)N(C(=O)CC(c2ccccc2)c2ccccc2)C3)c1 (configuration not stated) | · | 6 | · | 9 | · | 11 | ·
O=C(N/N=C\c1ccc([N+](=O)[O-])o1)c1cncc(Br)c1 | -7 | · | 15 | · | 50* | · | 8
C=CCN1C=CC(=C/C=C(/C#N)C(=O)OCC)C=C1 | -4 | -6 | -5 | · | 38* | 1 | 30*
O=C(O)c1ccc(NC2=C/C(=N/S(=O)(=O)c3ccccc3)c3ccccc3C2=O)cc1 | · | · | · | · | 108* | · | 113*
O=C(c1ccc(S(=O)(=O)c2ccccc2)cc1)N1CCc2ccccc2C1 | -8 | -1 | -2 | 11 | 35* | 7 | -17
NC1=NCC(Cc2ccccc2)N1CC1CCCCC1 (configuration not stated) | · | 0 | · | -5 | · | 5 | ·
CCOc1cc(C=NNC(=O)c2cccs2)cc([N+](=O)[O-])c1O | · | 11 | · | 22 | · | 5 | ·
CN(C)c1ccc(NC(=O)COC(=O)c2cc(=O)c3ccccc3o2)cc1 | -1 | 0 | -4 | -3 | 35* | -4 | -15
Nc1nc(-c2ccccc2)nc2sc3c(c12)CCCC3 | 4 | 4 | 0 | 0 | 30* | -8 | -17
COc1ccc(C2C(C#N)=C(N)Oc3cc(C)n(CCN4CCOCC4)c(=O)c32)cc1OC (configuration not stated) | 2 | 16 | -1 | 9 | -3 | 16 | ·
CC(C)CN1CCC(=O)N(C(CN=[N+]=[N-])Cc2ccccc2)CC1 (configuration not stated) | · | 1 | · | 4 | · | 2 | ·
O=C(O)C1Nc2c(Cl)cc(Cl)c(Cl)c2C2C=CCC12 (configuration not stated) | -12 | 2 | 7 | 8 | -2 | 8 | ·
NCCCCC1CNC(=O)C(=O)N1CCCCC1CCCCC1 (configuration not stated) | · | -1 | · | -3 | · | 2 | ·
CC(C)CC(=O)NC(=S)Nc1ccccc1N1CCCC1 | -7 | 79 | 2 | 5 | 31* | 9 | 12
O=C(O)c1cccc(Nc2ccncc2[N+](=O)[O-])c1 | 8 | 12 | -2 | -1 | 30* | 5 | -11
Cc1ccc(NC2=C(N3CCOCC3)C(=O)c3ccccc3C2=O)cc1 | 11 | 16 | 41* | 4 | 108* | 13 | 101*
CN(c1ccccc1)c1ccc(/C=C(/CCC(=O)O)c2nc3ccccc3s2)cc1[N+](=O)[O-] | · | -7 | · | 7 | 32* | 10 | 26
